LGR2 antag: blocks bursicon-induced cAMP signaling via Drosophila LGR2; inhibition, % at 9.99 µM; HEK293 LGR2, CRE-luciferase, bursicon-stimulated, 4 h; AID 720647; actives 0.35% (n = 380,000);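 active = drop in luminescence signal, shown as inhibition above about 50% in the replicate tests, limit read from the data, passing the limit was not always enough; inconclusive = probably only some replicates passing the limit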;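 note: agonist challenge used bursicon conditioned medium at about half maximal strength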
SRC1 inh: inhibitors of human steroid receptor coactivator 1 (SRC1); Q15788; HEK293 GAL4-SRC1 luciferase reporter, luminescence; inhibition, % at 3.6 µM; actives 0.12% (n = 360,000);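 active = inhibition above the campaign mean plus 3 SD, with each screening campaign given its own cutoff, cut at about 60% in these data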
SRC3 inh: inhibitors of human steroid receptor coactivator 3 (SRC3); HEK293 GAL4-SRC3 luciferase reporter, luminescence; inhibition, % at 3.6 µM; actives 0.17% (n = 360,000); AID 588352;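 active = inhibition above a per-campaign cutoff, the mean of all compounds plus 3 SD, cut at about 60% in these data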;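 note: higher means less SRC3-driven luciferase light from the GAL4 reporter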
NR5A2 inv ag: suppresses constitutive activity of human LRH-1 | O00482 | HEK293T StAR-luciferase reporter, LRH-1 transfected, 24 h | inhibition, % at 3.6 µM | actives 0.13% (n = 360,000);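 active = inhibition above the mean inhibition of all tested compounds plus 3 SD, cut at about 73% in these data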
SRC2 inh: human SRC2 (NCOA2) inhibition | actives 0.17% (n = 370,000) | AID 651957 | inhibition, % at 9 µM | Q15596 | HEK293 GAL4-SRC2 luciferase reporter, luminescence;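 active = inhibition above the mean inhibition of all tested compounds plus 3 SD, set per campaign, cut at about 52% in these data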
A number is an active result; - = inactive; ? = inconclusive; . = not tested or not shown. In the library only some 0.48% were active in any assay of this set; here they are far more common.

SMILES | LGR2 antag | SRC1 inh | SRC3 inh | NR5A2 inv ag | SRC2 inh
C[C@H](CO)N1C[C@H](C)[C@H](CN(C)C(=O)Nc2cccc3ccccc23)Oc2ccc(NC(=O)Nc3ccc4c(c3)OCO4)cc2C1=O | - | . | . | . | .
COc1ccc(NC(=O)/C(Cl)=C(/Cl)S(=O)(=O)Cc2ccccc2)cn1 | . | - | - | - | 69
CNc1cccnc1C=NNC(N)=S | - | 80 | 80 | - | -
COc1ccc(-n2sc3c(c2=S)-c2cc(OC)ccc2NC3(C)C)cc1 | . | - | - | - | -
Nc1c(C(=O)N2CCOCC2)sc2nc3c(cc12)CCCC3 | 71 | - | - | - | -
COc1ccc(C[C@H]2CCc3cnnn3COC[C@@H](Cc3ccccc3)NC2=O)cc1 | - | . | . | . | .
Cc1ccc(-n2nnnc2Sc2ccc(S(=O)(=O)NCCN(C)C)cc2[N+](=O)[O-])cc1 | . | - | 67 | - | -
COc1cccc(-c2ccc([C@H]3[C@@H](C#N)N(C(=O)c4ccccn4)[C@@H]3CO)cc2)c1 | - | . | . | . | .
OC[C@@H]1Nc2ccc(-c3cccc(F)c3)cc2[C@H]2[C@@H]1CCN2Cc1ccc(F)cc1 | - | . | . | . | .
COc1ccc(NC(=O)Nc2ccc3c(c2)C(=O)N([C@@H](C)CO)C[C@H](C)[C@@H](CN(C)C(=O)Nc2ccc(F)cc2)OCCCC[C@H](C)O3)cc1 | - | . | . | . | .
C[C@H]1CN([C@@H](C)CO)C(=O)c2cc(C#Cc3ccccc3F)cnc2O[C@@H]1CN(C)S(=O)(=O)c1ccccc1F | - | . | . | . | .
Cc1ccc2nc(-c3ccc(NC(=O)COC(=O)c4ccc(Br)o4)cc3)sc2c1 | ? | - | - | - | -
CCn1nnc2cc(C(=O)NCCc3ccccc3F)ccc21 | 54 | - | - | - | -
CCCC(=O)Nc1ccc2c(c1)C(=O)N(C)C[C@@H](OC)[C@H](C)CN(CC1CCOCC1)[C@@H](C)CO2 | - | . | . | . | .
Cc1cc(C)c(C(=O)Nc2ccc3c(c2)OCCO3)c(C)c1 | - | - | - | - | -
O=C(NNC(=O)c1ccccc1-c1ccccc1C(=O)O)c1ccccc1 | - | - | - | - | -
Cc1ccc2nc(-c3ccc(NC(=O)COC(=O)c4ccco4)cc3)sc2c1 | 66 | - | - | - | -
C[C@@H]1CN([C@H](C)CO)C(=O)c2cc(C#Cc3cccc(F)c3)cnc2O[C@H]1CN(C)C(=O)C1CCOCC1 | - | . | . | . | .
CC(=O)c1ccc(NC(=O)c2ccc(C)c(S(=O)(=O)N3CCOCC3)c2)cc1 | - | - | - | - | -
CC1CCCN(c2ccc3nc4ccccc4c(=O)n3n2)C1 (centres undefined) | 62 | - | - | - | -
O=C(C=P(c1ccccc1)(c1ccccc1)c1ccccc1)c1ccccc1-c1ccccc1C(=O)C=P(c1ccccc1)(c1ccccc1)c1ccccc1 | - | - | 62 | 94 | -
C(=Cc1cnc2ccccc2n1)c1ccc2c(c1)OCO2 | 99 | - | - | - | -
Cc1noc(C)c1NC(=O)N(C)C[C@@H]1OCCCC[C@@H](C)Oc2ccc(NC(=O)NC(C)C)cc2C(=O)N([C@H](C)CO)C[C@H]1C | - | . | . | . | .
COc1ccc(-c2cc3nc(CCl)[nH]c(=O)c3s2)cc1 | 68 | - | - | - | -
COCC(=O)N1C[C@H](C)[C@@H](OC)CN(C)C(=O)c2cc(NS(C)(=O)=O)ccc2OC[C@@H]1C | - | . | . | . | .
SMILES | LGR2 antag | SRC1 inh | SRC3 inh | NR5A2 inv ag | SRC2 inh
CCS(=O)(=O)N1Cc2ccccc2CC1C(=O)Nc1nc2ccccc2s1 (centres undefined) | 58 | - | - | - | -
COc1ccc(NC(=O)C(Cl)=C(Cl)Cl)cn1 | - | - | - | - | -
Cc1nc2c(o1)C(=O)c1ccccc1C2=Nc1ccccc1 | - | - | 77 | - | -
CN(C)c1cc[n+](CC(=O)c2ccc(-c3ccccc3)cc2)cc1 | - | - | - | 86 | -
COc1ccc(-c2nc3ccc([N+](=O)[O-])cc3[nH]2)cc1 | . | - | - | - | -
COc1ccc2c(c1)-c1c(ssc1=S)C(C)(C)N2 | . | - | 66 | - | -
c1ccc(CCNc2ccnc3cc4ccccc4cc23)cc1 | 107 | - | - | - | -
COc1cccc(NC(=O)N(C)C[C@H]2Oc3ncc(C4=CCCCC4)cc3C(=O)N([C@@H](C)CO)C[C@H]2C)c1 | - | . | . | . | .
CC(=O)Nc1ccc(NC(=O)COC(=O)c2c(C)nn(-c3ccccc3)c2C)cc1 | - | - | - | - | -
CC(C)(C)c1ccc(/C=C(\c2nc3ccccc3[nH]2)S(=O)(=O)c2ccccc2)cc1 | . | - | - | - | .
COc1ccc(S(=O)(=O)c2ccc(OC)cc2)cc1 | . | - | - | - | -
O=[N+]([O-])c1ccc(S(=O)Cc2ccccc2)c([N+](=O)[O-])c1 (centres undefined) | 60 | - | - | - | -
COc1ccc([N+](=O)[O-])c(S(=O)(=O)c2ccccc2)n1 | 104 | - | - | - | -
CCc1ccc2oc(-c3ccc(OC)cc3)cc(=Nc3c(C)n(C)n(-c4ccccc4)c3=O)c2c1 | 83 | - | - | - | -
O=C(c1ccccc1)N1CCSc2sccc2C1=O | 98 | - | - | - | -
COc1ccccc1NC(=O)Nc1ccc2c(c1)OC[C@@H](C)N(Cc1ccccc1Cl)C[C@@H](C)[C@H](OC)CN(C)C2=O | - | . | . | . | .
COc1ccc(C=NNC(=S)NN=Cc2ccc(OC)c(OC)c2)cc1OC | - | - | - | - | -
C[C@H]1CCCCO[C@@H](CN(C)C(=O)NC2CCCCC2)[C@@H](C)CN([C@@H](C)CO)C(=O)c2cc(NS(C)(=O)=O)ccc2O1 | - | . | . | . | .
C/C(=N\Nc1cccc2cccnc12)c1ccccn1 | 56 | - | - | - | -
CC(C)Oc1ccc(C(=O)Nc2nc3ccccc3[nH]2)cc1 | 94 | - | - | - | -
COc1ccc2c3c([nH]c2c1)[C@@H](CO)N(Cc1ccncc1)CC31CN(C(=O)Cc2ccncc2)C1 | - | . | . | . | .
CS/C(=C\[N+](=O)[O-])Nc1ccc(OC(F)(F)F)cc1 | - | - | - | 80 | -
COc1cc(/C=N/N=C(N)N)ccc1OCc1ccc(Cl)cc1 | - | - | - | - | -
COc1ccc(-c2cc(=Nc3ccc(C(=O)O)cc3)c3cc(C)ccc3o2)cc1 | 53 | - | - | - | -
O=C(Nc1ccc(N2CCCCCC2)cc1)c1ccccc1Cl | - | - | - | - | -
SMILES | LGR2 antag | SRC1 inh | SRC3 inh | NR5A2 inv ag | SRC2 inh
CC(C)NC(=O)NC(=O)COc1ccc(Br)cc1Br | 53 | - | - | - | -
CO[C@@H]1CN(C)C(=O)c2ccc(NC(=O)C3CCOCC3)cc2OC[C@@H](C)N(Cc2nccs2)C[C@@H]1C | - | . | . | . | .
Cc1noc(C)c1NC(=O)N(C)C[C@H]1Oc2ccc(NS(=O)(=O)c3ccc(F)cc3)cc2C(=O)N([C@@H](C)CO)C[C@@H]1C | - | . | . | . | .
COc1ccc(N(C(=O)CCl)C(C(=O)NCCc2ccccc2)c2cccs2)cc1 (centres undefined) | - | - | 71 | - | -
CCCN1C[C@@H](C)[C@H](OC)CN(C)C(=O)c2ccc(NC(=O)c3ccccc3)cc2OC[C@@H]1C | - | . | . | . | .
c1ccc(-n2nnnc2Sc2ncnc3sc4c(c23)CCCC4)cc1 | 66 | - | - | - | -
CCCN1[C@@H]2c3ccc(C4=CCCCC4)c(=O)n3C[C@@H]2[C@@H](CO)[C@@H]1C(=O)NC1Cc2ccccc2C1 | - | . | . | . | .
COc1ccc(Nc2ccnc3ccccc23)cc1 | . | - | - | - | -

High-throughput results: PubChem, several laboratories
